Source: ChEMBL document CHEMBL4296182, “CO-ADD screening of NIH NCI Diversity Set V”
For part of these data: Potency and affinity values are given separately.

What was measured:
Staphylococcus aureus = assay: Antibacterial activity against Staphylococcus aureus MRSA ATCC 43300 (CO-ADD:GP_020); MIC in CAMBH media using NBS plates, by Resazurin F(560/590); type: functional; conditions: Concentration 20 uM, ASSAY_TEST Inhibition of Bacterial Growth, detection method Resazurin, Fluorescence (ex560/em590), MEDIA CAMHB, plate type 384well, CORNING #3640, time 18 hr
Acinetobacter baumannii = assay: Antibacterial activity against Acinetobacter baumannii ATCC 19606 (CO-ADD:GN_034); MIC in CAMBH media using NBS plates, by Resazurin F(560/590); type: functional; conditions: Concentration 20 uM, ASSAY_TEST Inhibition of Bacterial Growth, detection method Resazurin, Fluorescence (ex560/em590), MEDIA CAMHB, plate type 384well, CORNING #3640, time 18 hr
Escherichia coli = assay: Antibacterial activity against Escherichia coli ATCC 25922 (CO-ADD:GN_001); MIC in CAMBH media using NBS plates, by Resazurin F(560/590); type: functional; conditions: Concentration 20 uM, ASSAY_TEST Inhibition of Bacterial Growth, detection method Resazurin, Fluorescence (ex560/em590), MEDIA CAMHB, plate type 384well, CORNING #3640, time 18 hr
Klebsiella pneumoniae = conditions: Concentration 20 uM; ASSAY_TEST Inhibition of Bacterial Growth; detection method Absorption (OD600); MEDIA CAMHB; plate type 384well; NBS; CORNING #3640; time 18 hr
Candida albicans = conditions: 20 µM
Cryptococcus neoformans = conditions: Concentration 20 uM; ASSAY_TEST Inhibition of Fungal Growth; detection method Resazurin; Absorption (OD600-OD570); plate type 384well; NBS; CORNING #3640

SMILES	Inhibition (Staphylococcus aureus)	Inhibition (Acinetobacter baumannii)	Inhibition (Escherichia coli)	Inhibition (Klebsiella pneumoniae)	Inhibition (Candida albicans)	Inhibition (Cryptococcus neoformans)
CN1C(=O)CC[C@@]2(C)C1=CC[C@@H]1[C@@H]2CC[C@@]2(C)[C@H]1CC[C@]2(C)O	8.7%	-5.24%	22.22%	11.27%	-0.13%	-18.95%
COC(=O)c1nc(-c2ccc3c(n2)C(=O)C(N)=C(OC)C3=O)c(N)c(-c2ccc(OC)c(OC)c2O)c1C	-0.84%	-9.1%	8.8%	8.38%	-0.15%	0.31%
O=C1NC(=O)C(=Cc2ccc3ccccc3c2)C(=O)N1	0.11%	10.33%	-2.67%	19.68%	25.6%	-7.82%
c1ccc2c(c1)Sc1ccccc1N2CC1CN2CCC1CC2 (stereo not drawn) [MEQUITAZINE]	31.62%	2.18%	10.66%	26.05%	3.26%	-3.37%
CC(Cc1ccccc1)NC(N)=O (stereo not drawn)	1.52%	-11.77%	14.19%	16.63%	1.15%	-7.14%
CN(C)C1CCc2[nH]c3c(F)cc(F)cc3c2C1 (stereo not drawn) [FLUCINDOLE]	8.89%	9.46%	1.82%	23.22%	2.28%	-13.31%
O=C(O)CN1C(=O)CN=C(c2ccccn2)c2cc(Cl)ccc21	15.35%	8.33%	-0.79%	10.65%	1.18%	0%
SC1=NC2(CCCCC2)NC12CCCCC2	8.84%	6.83%	-0.29%	17.38%	4.26%	-3.97%
CC(=O)Nc1cccc([As](=O)(c2cccc(NC(C)=O)c2)c2cccc(NC(C)=O)c2)c1	0.93%	1.38%	-5.49%	9.67%	0.37%	-8.79%
CN1C(=O)NC(=O)C(/N=N/c2ccc(Cl)cc2)C1=O (stereo not drawn)	11.94%	12.18%	3.45%	13.9%	1.14%	-3.1%
C/C=C/CC1(CC)C(=O)NC(=S)NC1=O	-2.18%	-12.12%	-2.34%	1.47%	1.14%	0.11%
C/C=C(/C)C(=O)O[C@H]1CCN2CC=C(COC(=O)[C@@](O)([C@H](C)OC)C(C)(C)O)[C@H]12	10.77%	-8.86%	10.49%	12.46%	-1.68%	-5.72%
COc1ccc(C2=CC(c3ccc(OC)c(OC)c3)c3c(c4ccccc4oc3=O)O2)cc1OC (stereo not drawn)	20.66%	-10.24%	10.7%	7.71%	5.25%	-11.5%
CN1CCN(c2nc(N)c(Br)c(Cl)n2)CC1	8.04%	10.68%	2.4%	16.05%	2.84%	-7.43%
CCC(CO)NC(=O)C1C=C2c3cccc4[nH]cc(c34)CC2N(C)C1 (stereo not drawn)	1.02%	14.09%	-11.63%	10.28%	-0.04%	5.57%
O=C(Oc1ccccc1)N(c1ccccc1)c1ccccc1	13.05%	1.09%	9.21%	3.21%	5.51%	-11.03%
CC(CC(C#N)(c1ccccc1)c1ccccc1)N1CCCCC1 (stereo not drawn)	-22.27%	-8.26%	-18.71%	1.48%	0.01%	28.3%
C=CCNC(=S)Nc1ccc(OC(=O)Nc2ccc(Cl)c(Cl)c2)cc1	9.35%	4.81%	5.81%	5.22%	2.25%	-4.79%
CC1CC(C)OP(=O)(OCCC#N)O1 (stereo not drawn)	11.79%	-12.84%	9.51%	9.69%	-4.51%	-8.12%
CC(=O)OC1CCC2(C)C(CCC3C2CC(=O)C2(C)C3CC(N3CC3)C2C(C)=O)C1 (stereo not drawn)	-6.66%	-5.39%	9.74%	4.84%	-0.96%	-1.15%
CSc1nc(=O)c(/N=N/c2ccc([As](=O)(O)O)cc2)c(N)[nH]1	-2.85%	10.89%	7.88%	8.89%	-0.24%	-16.43%
ClC1=C(Cl)C(Cl)=C(Cl)C1=C/C=C/c1ccccc1	-15.24%	-5.13%	-15.65%	6.7%	5.69%	2.88%
O=C1NC(=O)C(=Cc2csc3ccccc23)C(=O)N1	-1.57%	11.43%	7.83%	15.53%	23.9%	-17.03%
